# Source: PubChem BioAssay (Tox21)
# Records with an inconclusive call do not appear. Where a call stands in place of a potency, no number is given. Calls of active or inactive are those of the source. Calls follow the shape of the full dose curve.
# Target: Acetylcholinesterase (Homo sapiens) (UniProt P22303)
# Test: Acetylcholinesterase (AChE) small molecule antagonists: colormetric cell-based qHTS assay (AID 1347395); also: nearly all actives have a fitted effect of over 30% in size
# Conditions: SH-SY5Y cells AChE activity, colorimetric (Ellman); series mostly up to 115 µM
# Procedure, shortened: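 SH-SY5Y cells, plated overnight at 37 C, were exposed to compounds for 30 min at 37 C and 5% CO2. Acetylthiocholine plus DTNB was then added, and thiocholine from endogenous AChE was quantified colorimetrically after 90 min at 37 C.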
# Potency is read from the fitted curve at half-maximal effect.
# Chain of Acetylcholinesterase (Homo sapiens) (P22303 whole entry, looked up): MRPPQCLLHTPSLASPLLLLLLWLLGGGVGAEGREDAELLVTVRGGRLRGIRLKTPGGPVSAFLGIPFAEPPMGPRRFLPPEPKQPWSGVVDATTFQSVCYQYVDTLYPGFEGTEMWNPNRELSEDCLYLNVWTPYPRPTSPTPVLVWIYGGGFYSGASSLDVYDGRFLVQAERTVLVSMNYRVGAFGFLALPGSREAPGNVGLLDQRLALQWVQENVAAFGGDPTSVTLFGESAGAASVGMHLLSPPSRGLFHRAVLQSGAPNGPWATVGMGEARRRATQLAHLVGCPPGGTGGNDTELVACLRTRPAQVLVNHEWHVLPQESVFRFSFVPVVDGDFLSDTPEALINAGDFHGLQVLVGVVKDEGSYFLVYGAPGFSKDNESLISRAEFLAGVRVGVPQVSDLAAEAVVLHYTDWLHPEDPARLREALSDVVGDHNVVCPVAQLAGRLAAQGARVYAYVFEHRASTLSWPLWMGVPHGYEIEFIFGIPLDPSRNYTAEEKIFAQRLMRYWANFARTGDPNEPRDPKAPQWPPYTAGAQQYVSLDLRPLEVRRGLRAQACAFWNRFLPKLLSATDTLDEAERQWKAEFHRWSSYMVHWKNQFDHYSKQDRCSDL
row,SMILES,Potency
1,c1ccc(CNCc2ccccc2)cc1,inactive
2,O=c1cc(CO)occ1O,inactive
3,OCCN1CN(CCO)CN(CCO)C1,inactive
4,CC(O)C1CCCCC1 (stereo not given),inactive
5,O=C(c1ccccc1)C1CCC1,inactive
6,C=CC(=O)OCCCl,inactive
7,CC(=O)CC(c1ccc([N+](=O)[O-])cc1)c1c(O)c2ccccc2oc1=O (stereo not given),inactive
8,C#C[C@]1(O)CC[C@H]2[C@@H]3CCc4cc(OC5CCCC5)ccc4[C@H]3CC[C@@]21C,inactive
9,O=c1[nH]c(=O)n([C@H]2O[C@H](CO)[C@@H](O)[C@@H]2O)cc1/C=C\Br,inactive
10,Clc1cc(Cl)c2c(c1)N=C1CCCCCN1C2,776 nM (active)
11,C=CCCC(=O)O,inactive
12,O=c1[nH]sc2ccccc12,inactive
13,CCO,inactive
14,N#Cc1ccc(C/C(=N/NC(=O)Nc2ccc(OC(F)(F)F)cc2)c2cccc(C(F)(F)F)c2)cc1,inactive
15,CC[C@@H]1C[C@H](N(Cc2cc(C(F)(F)F)cc(C(F)(F)F)c2)C(C)=O)c2cc(C(F)(F)F)ccc2N1C(=O)OC(C)C,inactive
16,CCN(CC)C(=O)Nc1ccc(OCC(O)CNC(C)(C)C)c(C(C)=O)c1 (stereo not given),inactive
17,CCCCOCC,inactive
18,CCC1Nc2cc(Cl)c(S(N)(=O)=O)cc2S(=O)(=O)N1 (stereo not given),inactive
19,Nc1nc(N)c(-c2ccccc2)s1,inactive
20,O=[N+]([O-])c1ccc2[nH]ncc2c1,inactive

row,SMILES,Potency
1,CC(C)(C)C1CCC(=O)CC1,inactive
2,O=C(CCS)OCC(COC(=O)CCS)(COC(=O)CCS)COC(=O)CCS,inactive
3,OC[C@H]1O[C@@H](O[C@@H]2[C@@H](CO)O[C@](O)(CO)[C@H]2O)[C@H](O)[C@@H](O)[C@H]1O,inactive
4,CCOC(=O)COc1cc(-n2ncc(C(F)(F)F)c(C)c2=O)c(F)cc1Cl,inactive
5,CCCC(CC)CCCCCCCN (stereo not given),inactive
6,CS(C)=O,inactive
7,CC(COc1ccccc1)NN (stereo not given),inactive
8,CC(C)COC(=O)COc1cc(Cl)c(Cl)cc1Cl,inactive
9,CCCCOc1ccc(OCCCN2CCOCC2)cc1,inactive
10,O=C(/C=C/c1ccc(O)c(O)c1)O[C@@H]1C[C@](O)(C(=O)O)C[C@@H](O)[C@H]1O,inactive
11,CCCCCCC(=O)OCC,inactive
12,Cc1ccc(S(=O)(=O)C(I)I)cc1,inactive
13,O=S(=O)(O)c1ccccc1/C=C/c1ccc(-c2ccc(/C=C/c3ccccc3S(=O)(=O)O)cc2)cc1,inactive
14,C=CCc1ccccc1OCC(O)CNC(C)C (stereo not given),inactive
15,CO[Si](CCCS)(OC)OC,inactive
16,O=C1OC(CN2CCOCC2)CN1/N=C/c1ccc([N+](=O)[O-])o1 (stereo not given),inactive
17,COCCCC/C(=N\OCCN)c1ccc(C(F)(F)F)cc1,inactive
18,CN(C1CCCCC1)S(=O)(=O)c1ccccc1N,inactive
19,N#CCc1ccccc1[N+](=O)[O-],inactive
20,COC(=O)Nc1nc2ccc(C(=O)c3ccccc3)cc2[nH]1,inactive

# Target: Acetylcholinesterase (Homo sapiens) (UniProt P22303)
# Test: Acetylcholinesterase (AChE) small molecule antagonists: enzyme-based qHTS assay (AID 1347397); also: nearly all actives have a fitted effect of over 55% in size
# Conditions: Potency: AChE enzyme activity inhibition; outcome: AChE enzyme activity inhibition; series mostly up to 115 µM
# Procedure, shortened: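 First, recombinant human AChE (50 mU/mL as dispensed) received test compound or DMSO. Second, plates stood 30 min at room temperature. Third, DTNB and acetylthiocholine were added, followed by 10 min at room temperature and colorimetric detection.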
row,SMILES,Potency
1,c1ccc(CNCc2ccccc2)cc1,inactive
2,O=c1cc(CO)occ1O,inactive
3,OCCN1CN(CCO)CN(CCO)C1,inactive
4,CC(O)C1CCCCC1 (stereo not given),inactive
5,O=C(c1ccccc1)C1CCC1,inactive
6,C=CC(=O)OCCCl,inactive
7,CC(=O)CC(c1ccc([N+](=O)[O-])cc1)c1c(O)c2ccccc2oc1=O (stereo not given),inactive
8,C#C[C@]1(O)CC[C@H]2[C@@H]3CCc4cc(OC5CCCC5)ccc4[C@H]3CC[C@@]21C,inactive
9,O=c1[nH]c(=O)n([C@H]2O[C@H](CO)[C@@H](O)[C@@H]2O)cc1/C=C\Br,inactive
10,Clc1cc(Cl)c2c(c1)N=C1CCCCCN1C2,871 nM (active)
11,C=CCCC(=O)O,inactive
12,O=c1[nH]sc2ccccc12,inactive
13,CCO,inactive
14,N#Cc1ccc(C/C(=N/NC(=O)Nc2ccc(OC(F)(F)F)cc2)c2cccc(C(F)(F)F)c2)cc1,inactive
15,CC[C@@H]1C[C@H](N(Cc2cc(C(F)(F)F)cc(C(F)(F)F)c2)C(C)=O)c2cc(C(F)(F)F)ccc2N1C(=O)OC(C)C,inactive
16,CCN(CC)C(=O)Nc1ccc(OCC(O)CNC(C)(C)C)c(C(C)=O)c1 (stereo not given),inactive
17,CCCCOCC,inactive
18,CCC1Nc2cc(Cl)c(S(N)(=O)=O)cc2S(=O)(=O)N1 (stereo not given),inactive
19,Nc1nc(N)c(-c2ccccc2)s1,inactive
20,O=[N+]([O-])c1ccc2[nH]ncc2c1,inactive

row,SMILES,Potency
1,CC(C)(C)C1CCC(=O)CC1,inactive
2,O=C(CCS)OCC(COC(=O)CCS)(COC(=O)CCS)COC(=O)CCS,inactive
3,OC[C@H]1O[C@@H](O[C@@H]2[C@@H](CO)O[C@](O)(CO)[C@H]2O)[C@H](O)[C@@H](O)[C@H]1O,inactive
4,CCOC(=O)COc1cc(-n2ncc(C(F)(F)F)c(C)c2=O)c(F)cc1Cl,inactive
5,CCCC(CC)CCCCCCCN (stereo not given),inactive
6,CS(C)=O,inactive
7,CC(COc1ccccc1)NN (stereo not given),inactive
8,CC(C)COC(=O)COc1cc(Cl)c(Cl)cc1Cl,inactive
9,CCCCOc1ccc(OCCCN2CCOCC2)cc1,inactive
10,O=C(/C=C/c1ccc(O)c(O)c1)O[C@@H]1C[C@](O)(C(=O)O)C[C@@H](O)[C@H]1O,inactive
11,CCCCCCC(=O)OCC,inactive
12,Cc1ccc(S(=O)(=O)C(I)I)cc1,inactive
13,O=S(=O)(O)c1ccccc1/C=C/c1ccc(-c2ccc(/C=C/c3ccccc3S(=O)(=O)O)cc2)cc1,inactive
14,C=CCc1ccccc1OCC(O)CNC(C)C (stereo not given),inactive
15,CO[Si](CCCS)(OC)OC,inactive
16,O=C1OC(CN2CCOCC2)CN1/N=C/c1ccc([N+](=O)[O-])o1 (stereo not given),inactive
17,COCCCC/C(=N\OCCN)c1ccc(C(F)(F)F)cc1,inactive
18,CN(C1CCCCC1)S(=O)(=O)c1ccccc1N,inactive
19,N#CCc1ccccc1[N+](=O)[O-],inactive
20,COC(=O)Nc1nc2ccc(C(=O)c3ccccc3)cc2[nH]1,inactive
